How the values were obtained:
Test in all cases: DAPPL (digital affinity profiling via proximity ligation, sequencing); 10 mM Tris-HCl pH 7.5, 50 mM NaCl, 1 mM DTT, 4% glycerol, room temperature, 30 min; GST-TFs on glutathione beads, 16-mer random dsDNA library, 0.1% formaldehyde crosslink after washing; high values mean tight binding
[1] = molecular target: HSF1 (Homo sapiens, UniProt Q00613 1-529); settings: protein: recombinant; tags: N-terminal GST; chain copies: 3; dsDNA, one strand shown
Method in brief: (§1)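 GST fusions of human transcription factors were expressed in yeast and captured with glutathione beads. Once given DNA barcodes and pooled alongside a tag-only sample, they were incubated for 30 min at room temperature with 200 nmole of a random double-stranded 16-mer DNA library in Tris/NaCl/DTT/glycerol buffer, then washed, crosslinked (0.1% formaldehyde), proximity-ligated, PCR-amplified and sequenced on an Illumina NextSeq500. The binding signal of each hexamer is its read frequency for a factor divided by its frequency for the tag-only sample.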

[2] = molecular target: T1, ELK1 (Homo sapiens, UniProt P19419 1-428); settings: protein: recombinant; tags: N-terminal GST; dsDNA, one strand shown
T1 sequence: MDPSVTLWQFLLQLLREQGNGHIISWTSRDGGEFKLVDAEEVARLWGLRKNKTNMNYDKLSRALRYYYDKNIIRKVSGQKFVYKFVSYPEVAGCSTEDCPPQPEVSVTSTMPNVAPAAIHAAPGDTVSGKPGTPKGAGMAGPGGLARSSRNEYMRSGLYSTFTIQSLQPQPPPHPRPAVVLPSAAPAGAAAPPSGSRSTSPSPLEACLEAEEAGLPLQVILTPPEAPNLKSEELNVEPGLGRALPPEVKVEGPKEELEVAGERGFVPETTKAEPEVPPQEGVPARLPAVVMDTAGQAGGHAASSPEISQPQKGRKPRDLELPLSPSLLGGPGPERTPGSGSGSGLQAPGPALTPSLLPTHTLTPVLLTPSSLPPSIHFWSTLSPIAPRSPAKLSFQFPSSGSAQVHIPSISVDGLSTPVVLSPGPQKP
Method in brief: as §1

[3] = molecular target: ELF1 (Homo sapiens, UniProt P32519 1-619); settings: protein: recombinant; tags: N-terminal GST; dsDNA, one strand shown
Method in brief: as §1

[4] = molecular target: SPI1 (Homo sapiens, UniProt P17947 1-270); settings: protein: recombinant; tags: N-terminal GST; dsDNA, one strand shown
Method in brief: as §1

[5] = molecular target: SPIB (Homo sapiens, UniProt Q01892 1-262); settings: protein: recombinant; tags: N-terminal GST; dsDNA, one strand shown
Method in brief: as §1

[6] = molecular target: T2, SPIC (Homo sapiens, UniProt Q8N5J4 1-248); settings: protein: recombinant; tags: N-terminal GST; dsDNA, one strand shown
T2 sequence: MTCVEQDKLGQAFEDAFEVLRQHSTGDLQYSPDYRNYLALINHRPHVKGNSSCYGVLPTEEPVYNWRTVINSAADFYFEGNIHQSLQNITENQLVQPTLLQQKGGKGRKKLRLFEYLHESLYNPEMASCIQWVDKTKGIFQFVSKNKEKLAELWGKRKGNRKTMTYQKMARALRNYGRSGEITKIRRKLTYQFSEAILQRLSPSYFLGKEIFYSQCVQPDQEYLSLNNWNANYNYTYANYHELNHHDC
Method in brief: as §1

[7] = molecular target: T3, ELK4 (Homo sapiens, UniProt P28324-2 1-405); settings: protein: recombinant; tags: N-terminal GST; dsDNA, one strand shown
T3 sequence: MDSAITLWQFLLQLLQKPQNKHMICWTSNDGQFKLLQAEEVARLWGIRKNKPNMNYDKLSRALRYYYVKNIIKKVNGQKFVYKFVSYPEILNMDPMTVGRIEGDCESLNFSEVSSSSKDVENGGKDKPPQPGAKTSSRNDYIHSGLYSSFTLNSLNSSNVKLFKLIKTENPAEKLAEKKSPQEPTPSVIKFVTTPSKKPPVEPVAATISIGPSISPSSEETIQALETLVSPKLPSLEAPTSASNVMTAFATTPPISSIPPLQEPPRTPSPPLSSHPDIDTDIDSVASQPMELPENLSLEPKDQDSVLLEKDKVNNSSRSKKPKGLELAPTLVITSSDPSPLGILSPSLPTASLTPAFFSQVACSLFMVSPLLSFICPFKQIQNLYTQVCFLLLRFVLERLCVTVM
Method in brief: as §1

[8] = molecular target: T4, ELF3 (Homo sapiens, UniProt P78545 1-371); settings: protein: recombinant; tags: N-terminal GST; dsDNA, one strand shown
T4 sequence: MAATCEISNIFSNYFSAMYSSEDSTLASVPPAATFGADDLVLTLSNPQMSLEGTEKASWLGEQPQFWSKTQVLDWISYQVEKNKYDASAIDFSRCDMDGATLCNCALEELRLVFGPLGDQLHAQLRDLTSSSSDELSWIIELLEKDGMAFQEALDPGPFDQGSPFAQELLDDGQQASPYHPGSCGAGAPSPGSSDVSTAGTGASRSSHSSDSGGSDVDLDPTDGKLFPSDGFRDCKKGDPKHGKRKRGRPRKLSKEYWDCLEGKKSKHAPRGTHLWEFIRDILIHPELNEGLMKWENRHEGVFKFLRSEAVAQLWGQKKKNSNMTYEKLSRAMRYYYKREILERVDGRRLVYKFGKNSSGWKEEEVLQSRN
Method in brief: as §1

[9] = molecular target: ETV1 (Homo sapiens, UniProt P50549 1-477); settings: protein: recombinant; tags: N-terminal GST; dsDNA, one strand shown
Method in brief: as §1

[10] = molecular target: T5, ERF (Homo sapiens, UniProt P50548 1-548); settings: protein: recombinant; tags: N-terminal GST; dsDNA, one strand shown
T5 sequence: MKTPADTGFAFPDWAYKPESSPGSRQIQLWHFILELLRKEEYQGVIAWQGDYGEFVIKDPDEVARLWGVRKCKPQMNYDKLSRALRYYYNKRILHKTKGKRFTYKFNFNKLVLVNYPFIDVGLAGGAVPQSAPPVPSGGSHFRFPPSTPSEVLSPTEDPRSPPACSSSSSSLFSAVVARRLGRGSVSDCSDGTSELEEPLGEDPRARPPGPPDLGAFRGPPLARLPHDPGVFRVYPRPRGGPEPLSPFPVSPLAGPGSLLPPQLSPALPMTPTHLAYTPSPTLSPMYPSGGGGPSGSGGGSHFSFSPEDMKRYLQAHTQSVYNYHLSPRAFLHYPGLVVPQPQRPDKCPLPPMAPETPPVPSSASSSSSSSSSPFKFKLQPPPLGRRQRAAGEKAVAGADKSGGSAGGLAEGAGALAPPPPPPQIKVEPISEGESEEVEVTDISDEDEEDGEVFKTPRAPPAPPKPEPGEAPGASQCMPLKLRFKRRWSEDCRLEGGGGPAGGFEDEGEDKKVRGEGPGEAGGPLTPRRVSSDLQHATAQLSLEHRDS
Method in brief: as §1

[11] = molecular target: T6, ETS2 (Homo sapiens, UniProt P15036 1-469); settings: protein: recombinant; tags: N-terminal GST; dsDNA, one strand shown
T6 sequence: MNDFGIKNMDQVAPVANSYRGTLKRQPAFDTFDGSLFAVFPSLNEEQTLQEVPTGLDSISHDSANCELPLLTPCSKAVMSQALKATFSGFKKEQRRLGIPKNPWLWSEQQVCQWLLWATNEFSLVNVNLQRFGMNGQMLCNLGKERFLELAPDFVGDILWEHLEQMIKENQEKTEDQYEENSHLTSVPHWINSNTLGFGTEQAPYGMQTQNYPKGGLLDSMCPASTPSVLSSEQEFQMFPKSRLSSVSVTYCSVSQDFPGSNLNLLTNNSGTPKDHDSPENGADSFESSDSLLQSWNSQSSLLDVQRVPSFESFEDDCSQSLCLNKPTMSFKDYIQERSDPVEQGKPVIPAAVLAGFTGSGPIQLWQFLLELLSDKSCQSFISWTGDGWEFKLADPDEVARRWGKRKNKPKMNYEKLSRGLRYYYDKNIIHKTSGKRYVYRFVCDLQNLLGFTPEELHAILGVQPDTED
Method in brief: as §1

[12] = molecular target: T7, ETV3 (Homo sapiens, UniProt P41162-2 1-143); settings: protein: recombinant; tags: N-terminal GST; dsDNA, one strand shown
T7 sequence: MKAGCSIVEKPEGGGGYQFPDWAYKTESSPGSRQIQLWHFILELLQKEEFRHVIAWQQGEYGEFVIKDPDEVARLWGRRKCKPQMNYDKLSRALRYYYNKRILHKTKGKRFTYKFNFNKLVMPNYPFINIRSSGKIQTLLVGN
Method in brief: as §1

[13] = molecular target: CRX (Homo sapiens, UniProt O43186 1-299); settings: protein: recombinant; tags: N-terminal GST; dsDNA, one strand shown
Method in brief: as §1

[14] = molecular target: T8, ETV3L (Homo sapiens, UniProt Q6ZN32 1-361); settings: protein: recombinant; tags: N-terminal GST; dsDNA, one strand shown
T8 sequence: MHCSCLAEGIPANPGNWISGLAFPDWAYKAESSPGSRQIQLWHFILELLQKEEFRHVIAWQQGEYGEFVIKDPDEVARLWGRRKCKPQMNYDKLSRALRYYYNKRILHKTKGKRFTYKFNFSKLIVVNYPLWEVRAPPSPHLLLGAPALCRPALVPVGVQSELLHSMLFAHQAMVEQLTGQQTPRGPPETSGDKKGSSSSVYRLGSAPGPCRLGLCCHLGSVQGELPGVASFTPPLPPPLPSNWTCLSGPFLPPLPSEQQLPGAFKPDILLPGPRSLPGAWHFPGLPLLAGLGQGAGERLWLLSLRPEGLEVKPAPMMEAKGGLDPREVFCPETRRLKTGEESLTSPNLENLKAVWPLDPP
Method in brief: as §1

[15] = molecular target: T9, SPDEF (Homo sapiens, UniProt O95238 1-335); settings: protein: recombinant; tags: N-terminal GST; dsDNA, one strand shown
T9 sequence: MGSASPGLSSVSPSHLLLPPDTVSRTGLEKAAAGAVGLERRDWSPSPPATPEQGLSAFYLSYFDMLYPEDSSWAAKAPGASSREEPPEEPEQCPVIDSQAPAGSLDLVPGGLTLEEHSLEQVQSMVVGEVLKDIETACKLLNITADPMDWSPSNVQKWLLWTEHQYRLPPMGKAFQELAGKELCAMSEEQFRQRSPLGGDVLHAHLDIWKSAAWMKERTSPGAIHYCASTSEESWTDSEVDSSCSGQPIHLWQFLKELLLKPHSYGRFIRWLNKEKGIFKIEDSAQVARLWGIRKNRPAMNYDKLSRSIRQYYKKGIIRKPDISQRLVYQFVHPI
Method in brief: as §1

Sequence of HSF1 (Q00613 whole entry, the tested form may be a part): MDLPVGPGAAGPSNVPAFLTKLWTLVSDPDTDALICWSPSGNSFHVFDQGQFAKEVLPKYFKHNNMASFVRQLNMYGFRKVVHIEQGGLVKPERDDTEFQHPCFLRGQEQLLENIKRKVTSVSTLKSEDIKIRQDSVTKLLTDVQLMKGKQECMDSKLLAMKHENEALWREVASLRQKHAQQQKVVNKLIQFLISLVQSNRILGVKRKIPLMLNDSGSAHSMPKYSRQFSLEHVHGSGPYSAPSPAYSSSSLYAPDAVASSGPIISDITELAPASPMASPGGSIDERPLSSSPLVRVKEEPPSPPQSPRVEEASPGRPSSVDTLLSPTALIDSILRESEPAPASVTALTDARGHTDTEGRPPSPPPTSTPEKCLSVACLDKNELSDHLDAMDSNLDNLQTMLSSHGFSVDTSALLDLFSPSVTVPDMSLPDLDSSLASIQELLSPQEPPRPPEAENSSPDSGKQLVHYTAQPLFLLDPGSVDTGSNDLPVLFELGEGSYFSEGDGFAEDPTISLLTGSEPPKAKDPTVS
Sequence of ETV1 (P50549 whole entry): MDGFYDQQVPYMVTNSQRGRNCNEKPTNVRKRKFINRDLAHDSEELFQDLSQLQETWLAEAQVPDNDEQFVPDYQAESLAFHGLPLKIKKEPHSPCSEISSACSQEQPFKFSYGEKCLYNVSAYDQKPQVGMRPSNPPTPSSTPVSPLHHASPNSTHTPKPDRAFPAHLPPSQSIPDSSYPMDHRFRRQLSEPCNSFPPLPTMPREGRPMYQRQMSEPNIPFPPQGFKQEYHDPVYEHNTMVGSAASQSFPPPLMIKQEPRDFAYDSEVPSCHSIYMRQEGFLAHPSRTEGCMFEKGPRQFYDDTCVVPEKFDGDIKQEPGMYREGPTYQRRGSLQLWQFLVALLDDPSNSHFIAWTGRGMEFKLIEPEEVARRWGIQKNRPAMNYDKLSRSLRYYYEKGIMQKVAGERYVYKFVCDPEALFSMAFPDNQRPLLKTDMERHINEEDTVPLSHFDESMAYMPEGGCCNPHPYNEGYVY
Sequence of CRX (O43186 whole entry): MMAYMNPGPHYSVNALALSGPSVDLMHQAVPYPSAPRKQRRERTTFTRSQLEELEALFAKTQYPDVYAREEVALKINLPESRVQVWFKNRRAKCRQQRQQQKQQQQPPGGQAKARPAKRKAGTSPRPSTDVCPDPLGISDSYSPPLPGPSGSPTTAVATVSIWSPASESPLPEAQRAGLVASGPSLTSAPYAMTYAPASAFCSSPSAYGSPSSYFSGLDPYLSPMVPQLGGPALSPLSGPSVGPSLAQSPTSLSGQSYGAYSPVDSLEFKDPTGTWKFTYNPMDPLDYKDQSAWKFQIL
Sequence of SPIB (Q01892 whole entry): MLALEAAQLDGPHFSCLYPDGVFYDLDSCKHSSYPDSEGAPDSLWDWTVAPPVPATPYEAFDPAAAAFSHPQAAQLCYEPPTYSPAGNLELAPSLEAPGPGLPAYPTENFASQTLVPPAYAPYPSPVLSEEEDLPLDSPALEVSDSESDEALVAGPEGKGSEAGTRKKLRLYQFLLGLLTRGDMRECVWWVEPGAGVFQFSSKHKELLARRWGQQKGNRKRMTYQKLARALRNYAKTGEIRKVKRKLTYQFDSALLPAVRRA
Sequence of ELF1 (P32519 whole entry): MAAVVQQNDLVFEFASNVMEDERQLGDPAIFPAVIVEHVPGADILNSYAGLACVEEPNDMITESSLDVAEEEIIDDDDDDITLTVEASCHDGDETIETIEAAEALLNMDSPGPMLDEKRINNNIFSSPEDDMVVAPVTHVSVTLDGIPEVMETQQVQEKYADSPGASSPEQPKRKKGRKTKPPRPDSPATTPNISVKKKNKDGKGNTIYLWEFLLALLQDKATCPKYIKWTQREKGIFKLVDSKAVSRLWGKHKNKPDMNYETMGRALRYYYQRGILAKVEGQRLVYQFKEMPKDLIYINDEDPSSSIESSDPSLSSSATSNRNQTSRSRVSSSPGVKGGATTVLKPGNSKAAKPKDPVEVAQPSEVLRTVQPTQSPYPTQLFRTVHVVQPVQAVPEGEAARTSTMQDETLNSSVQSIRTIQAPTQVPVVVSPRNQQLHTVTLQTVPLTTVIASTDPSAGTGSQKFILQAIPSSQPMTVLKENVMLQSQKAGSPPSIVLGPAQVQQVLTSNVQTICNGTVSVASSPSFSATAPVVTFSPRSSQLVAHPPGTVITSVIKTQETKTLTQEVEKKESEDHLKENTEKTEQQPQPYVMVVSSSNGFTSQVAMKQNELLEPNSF

Q: With CGAGTA as the sequence, how does the binding signal [1] read?
A: 1.1 fold enrichment (6-mer frequency, TF over GST control)

Q: Which results are given for CCCTAG?
A: binding signal [2]: 1.04 fold enrichment (6-mer frequency, TF over GST control); binding signal [3]: 1.06 fold enrichment (6-mer frequency, TF over GST control); binding signal [4]: 1 fold enrichment (6-mer frequency, TF over GST control); binding signal [5]: 1.05 fold enrichment (6-mer frequency, TF over GST control); binding signal [1]: 1.15 fold enrichment (6-mer frequency, TF over GST control); binding signal [6]: 1.18 fold enrichment (6-mer frequency, TF over GST control); binding signal [7]: 1.01 fold enrichment (6-mer frequency, TF over GST control); binding signal [8]: 1.13 fold enrichment (6-mer frequency, TF over GST control); binding signal [9]: 1.01 fold enrichment (6-mer frequency, TF over GST control); binding signal [10]: 1.04 fold enrichment (6-mer frequency, TF over GST control); binding signal [11]: 1.03 fold enrichment (6-mer frequency, TF over GST control); binding signal [12]: 1.04 fold enrichment (6-mer frequency, TF over GST control)

Q: Which binding signal [1] does the source give for GATCGA here?
A: 1.07 fold enrichment (6-mer frequency, TF over GST control)

Q: What does the source list for GTAGAT?
A: binding signal [1]: 1 fold enrichment (6-mer frequency, TF over GST control); binding signal [6]: 1.16 fold enrichment (6-mer frequency, TF over GST control); binding signal [7]: 1.01 fold enrichment (6-mer frequency, TF over GST control); binding signal [8]: 1.01 fold enrichment (6-mer frequency, TF over GST control); binding signal [13]: 1.07 fold enrichment (6-mer frequency, TF over GST control); binding signal [10]: 1.06 fold enrichment (6-mer frequency, TF over GST control); binding signal [14]: 1.09 fold enrichment (6-mer frequency, TF over GST control); binding signal [11]: 1.02 fold enrichment (6-mer frequency, TF over GST control); binding signal [15]: 1.04 fold enrichment (6-mer frequency, TF over GST control)

— article PMC7862700, “An all-to-all approach to the identification of sequence-specific readers for epigenetic DNA modifications on cytosine”
